Measurements taken from paper PMC4336329 (PLoS ONE, 2015).
Among all 310,000 compounds or so, about 14,000 (4.5%) showed an effect of 50% or more. The effect is printed as a negative number. Only a selection was taken, and strong results are over-represented in it overall.

These compounds were tested against human ether-à-go-go-related gene (hERG) potassium channel (human, UniProt Q12809) (assay: primary screen, population patch clamp on CHO cells stably expressing hERG; higher = less effect of the substance).
Chain of human ether-à-go-go-related gene (hERG) potassium channel (Q12809 whole entry, looked up): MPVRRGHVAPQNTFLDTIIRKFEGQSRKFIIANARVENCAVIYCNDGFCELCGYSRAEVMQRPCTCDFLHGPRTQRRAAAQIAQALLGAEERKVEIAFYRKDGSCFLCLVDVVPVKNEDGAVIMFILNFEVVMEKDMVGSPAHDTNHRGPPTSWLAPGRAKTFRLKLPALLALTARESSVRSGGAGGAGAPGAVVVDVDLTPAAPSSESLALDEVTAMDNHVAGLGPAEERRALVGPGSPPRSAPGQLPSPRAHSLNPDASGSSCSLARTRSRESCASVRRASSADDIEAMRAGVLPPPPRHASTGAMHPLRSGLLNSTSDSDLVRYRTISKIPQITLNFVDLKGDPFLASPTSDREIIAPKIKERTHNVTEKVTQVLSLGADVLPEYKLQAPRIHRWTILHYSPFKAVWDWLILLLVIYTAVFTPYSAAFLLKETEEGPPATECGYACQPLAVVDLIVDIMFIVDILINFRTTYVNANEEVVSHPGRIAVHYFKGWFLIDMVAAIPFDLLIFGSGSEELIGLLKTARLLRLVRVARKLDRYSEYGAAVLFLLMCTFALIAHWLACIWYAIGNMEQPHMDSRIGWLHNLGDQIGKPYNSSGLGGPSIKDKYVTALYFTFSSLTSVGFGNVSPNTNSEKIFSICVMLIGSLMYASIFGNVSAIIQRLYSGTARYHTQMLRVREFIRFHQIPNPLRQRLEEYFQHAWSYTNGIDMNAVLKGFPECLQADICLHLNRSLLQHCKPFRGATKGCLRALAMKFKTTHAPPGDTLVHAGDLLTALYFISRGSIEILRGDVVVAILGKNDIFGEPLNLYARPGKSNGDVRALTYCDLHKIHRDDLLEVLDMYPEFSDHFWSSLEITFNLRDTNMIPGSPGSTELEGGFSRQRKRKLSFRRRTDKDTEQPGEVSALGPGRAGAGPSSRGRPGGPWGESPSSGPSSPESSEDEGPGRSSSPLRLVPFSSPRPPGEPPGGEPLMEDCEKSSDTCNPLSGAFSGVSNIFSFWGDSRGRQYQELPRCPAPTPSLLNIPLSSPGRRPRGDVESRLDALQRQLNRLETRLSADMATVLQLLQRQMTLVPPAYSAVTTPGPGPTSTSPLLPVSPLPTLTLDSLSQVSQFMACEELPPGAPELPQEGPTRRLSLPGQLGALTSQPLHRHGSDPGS
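Note: peak tail current of the secondary pulse compared with the same well before compound.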

SMILES | hERG current change (%, negative = inhibition) at 10uM [%]
O=C(N/N=C/c1cccc(F)c1)c1csc2c1CCCC2 | -30
O=C(COC(=O)c1cccs1)Nc1cccc(Cl)c1 | 10.2
CCCc1cc(=O)oc2cc(OCC(=O)N3C[C@H]4C[C@@H](C3)c3cccc(=O)n3C4)c(Cl)cc12 | -14.7
O=C(CSc1nc2ccccc2c(=O)n1CCCN1CCOCC1)Nc1cccc(S(=O)(=O)N2CCCCCC2)c1 | -72.2
CC(C)COc1ccc(CNC(=S)Nc2ccccc2)cc1Cl | 8.6
CCOc1ccc(/C=N/NC(=O)c2cc(-c3cccn3C)n[nH]2)cc1 | 5.27
OCCC1CN(Cc2ccccc2-c2ccco2)CCN1C1CCCC1 (centres unmarked) | -63.8
O=C(Nc1cccc([N+](=O)[O-])c1)C1COc2ccccc2O1 (centres unmarked) | -86.3
Cc1ccc(S(=O)(=O)N2CCCCC2)cc1NC(=O)CSc1nnc(N)s1 | -20.2
Cc1c(CN2CCCC(C(=O)c3cccc(Cl)c3)C2)c(=O)n(-c2ccccc2)n1C (centres unmarked) | -24
O=C(N/N=C/c1ccoc1)c1cc(Br)ccc1O | 14.2
CCN(CC)c1cc(C)c2cc(NC(=O)CNC(C)=O)ccc2n1 | -11.3
N#Cc1cc([N+](=O)[O-])ccc1NCCc1ccccn1 | -18.4
CCn1c(SCC(=O)Nc2ccc3c(c2)OCO3)nc2c1c(=O)n(C)c(=O)n2C | -0.539
C[n+]1cc(-c2ccccc2)n2c1CCCCC2.[I-] | 4.03
CC1(C)CC(=O)/C(=C(\O)CCCN2C(=O)c3ccccc3C2=O)C(=NCCO)C1 | 11.7
O=c1c(Cc2ccccc2)c(O)ccn1C1CCCCCCC1 | 10.1
Cc1c(C(=O)Nc2ccccc2C(=O)N2CCCC2)cccc1[N+](=O)[O-] | 9.76
O=C(Nc1ccccc1Cl)c1cnccn1 | 2.9
COC(=O)C(C)Sc1nc2c(c(=O)[nH]c(=O)n2C)n1CCCc1ccccc1 (centres unmarked) | -72.2
CCOC(=O)c1ccc(N2Cc3ccccc3C2=NC(=O)c2cccc([N+](=O)[O-])c2)cc1 | 10.7
CCOc1cc2c(cc1OCC)-n1cccc1C(c1ccc(OC(F)F)cc1)NC2.Cl (centres unmarked) | -65.3
CCN(CC(=O)NCc1ccc(Cl)cc1)C(=O)/C=C/c1ccc(C#N)cc1 | -62

SMILES | hERG current change (%, negative = inhibition) at 10uM [%]
Cc1ccc(-c2cc(C(=O)N3CCCc4ccccc43)no2)cc1 | -75.6
CC1=C(C(=O)N2CCN(C(=O)c3ccco3)CC2)C2(CCC(C)CC2)OC1=O (centres unmarked) | -63.8
CCCC(CCC(=O)Nc1cccc([N+](=O)[O-])c1)C(=O)O (centres unmarked) | -0.0899
O=C(NC1CCCCCC1)C1CC(=O)N(Cc2ccccc2)C1 (centres unmarked) | 5.17
CC(C)NS(=O)(=O)c1ccc(NCCCn2ccnc2)c([N+](=O)[O-])c1 | -1.68
O=C(NCCc1ccccc1)C1CCN(C(=O)Nc2ccccc2)CC1 | 8.37
COc1ccc2cc3cc(C(=O)NCCCN4CCC(C)CC4)oc3nc2c1 | -58.5
CCCN1CCc2c(sc(NC(=O)CCS(=O)(=O)c3ccccc3)c2C(=O)OC)C1.Cl | -67
CC(C)C(NC(=O)CSCc1ccc([N+](=O)[O-])cc1)C(C)C | -40.2
CC(=O)NC12CC3CC(C)(C1)CC(NC(C)=O)(C3)C2 | -11.4
CC(=O)NCCc1nc2ccccc2n1Cc1ccccc1 | 1.05
CCCSc1cc(N2CCN(C)CC2)nc(-c2ccc(OC)cc2)n1.Cl | -29.2
Cc1ccccc1C(=O)NC(=S)Nc1ccc(S(=O)(=O)N2CCOCC2)cc1 | -40
Cn1c(SCC(=O)Nc2ccccc2F)nc2c(c1=O)SCC2 | -9.41
CCCOc1ccc(S(=O)(=O)N2CCOCC2)cc1[N+](=O)[O-] | -57.8
O=C(COc1ccc(Cl)cc1Br)N1CCN(S(=O)(=O)c2ccccc2)CC1 | -9.19
COc1ccc(OC)c2c1C(=O)c1ccccc1C2=O | -5.81
O=C1CCCC2=C1C(c1cccs1)n1nc(SCc3ccc(C(=O)O)cc3)nc1N2 (centres unmarked) | 2.81
Cc1ccc(CN2C(=O)N/C(=C/c3ccc(-c4ccc(C(=O)O)cc4)o3)C2=O)cc1 | 0.0417
Cc1cc(-n2c(C)cc(C(=O)CSc3nnnn3-c3ccc(Cl)cc3)c2C)no1 | -3.04
COc1ccc(CCNS(=O)(=O)c2ccc3c(c2)CCN3C(=O)C2CC2)cc1OC | 0.919
CC(Sc1nnnn1-c1ccccc1)C(=O)Nc1ccc(Cl)cn1 (centres unmarked) | -54.2
Cc1ccc(C2CC(c3ccccc3C)n3nc(N)nc3N2)cc1 (centres unmarked) | -14.6

SMILES | hERG current change (%, negative = inhibition) at 10uM [%]
Cl.O=C1CC[C@@]2(O)[C@H]3Cc4ccc(O)c5c4[C@@]2(CCN3CC2CC2)[C@H]1O5 | 0.91
CC(=O)N(CCC(c1ccccc1)c1ccco1)Cc1cccs1 (centres unmarked) | -52.9
CCOc1ccccc1CNC(=O)C(C)n1nc(C)c2c(C)n(-c3ccccc3)nc2c1=O (centres unmarked) | -65.4
Cc1ccc2c(c1)sc(=NC(=O)C1CC1)n2C | -4.01
Cc1ccc(-n2c(C)cc(/C=N/NC(=O)c3ccncc3)c2C)cc1C | 17.3
COc1cccc(OC)c1OCCNCC1CSc2ccccc2O1.Cl (centres unmarked) | -53.6
CC(NC(=O)c1ccc(OC2CCN(Cc3ccccn3)CC2)cc1)c1nccs1 (centres unmarked) | -10.3
Cc1ccc([N+](=O)[O-])c(NC(=O)COC(=O)C2CC3CCCC(C2)C3=O)c1C (centres unmarked) | 13.8
CCCn1c2ccccc2c2cnn(CC(=O)NCCCN3CCCCC3CC)c(=O)c21 (centres unmarked) | -62.2
Cl.N=c1c2c(n(Cc3ccccc3)c3c1CCC3)CCC2 | -0.485
O=C(Nn1cnnc1)c1ccc(Cl)cc1 | 17.7
O=C(CN1CCSCC1)N/N=C/c1ccccc1F | 0.735
Br.O=C(Cn1c(NCCCO)nc2ccccc21)c1ccc(F)cc1 | -9.54
CN(C)S(=O)(=O)c1ccc(C(=O)NCc2nc3ccccc3s2)cc1 | 1.24
CCc1nc(N2CCN(S(=O)(=O)c3ccc(Br)cc3)CC2)c2c(C)c(C)sc2n1 | -32
CCn1ccnc1CN(C)C(=O)c1ccc(OC2CCN(CCc3ccccc3)CC2)cc1 | -24.8
Cc1nnc(N2C(=O)C(O)=C(C(=O)c3ccco3)C2c2cccc3ccccc23)s1 (centres unmarked) | -0.387
COC(=O)C1=C(C)Nc2nnnn2C1c1ccccc1Cl (centres unmarked) | -2.51
S=C(Nc1ccc(Cl)cc1Cl)NC1CCN(Cc2ccccc2)CC1 | -2.76
O=C(NC(=S)Nc1ccccc1C(=O)O)c1cncc(Br)c1 | 23
O=C(c1ccc(Cl)c(S(=O)(=O)Nc2ccc(F)cc2)c1)N1CCN(c2ccccn2)CC1 | -33.9
CC(C)(C)c1ccc(C(=O)NCCN2CCCC2)cc1.Cl | -6.48
CN(C)S(=O)(=O)c1ccc(NC(=O)CN2CCOCC2)cc1 | 9.72

SMILES | hERG current change (%, negative = inhibition) at 10uM [%]
CCN(CC)CCn1c(=N)n(CCO)c2ccccc21 | 5.99
Cc1nc2cc(C(F)(F)F)ccc2n1C1CCN(Cc2nnnn2Cc2ccc3c(c2)OCO3)CC1 | -54.1
CN1CCN(CCC(=O)Nc2ccc(C3CCCC3)cc2)CC1.Cl | -55.1
CCCCCn1c(SCCOCC)nc2c1c(=O)[nH]c(=O)n2C | -46.8
CC(=O)Nc1nnc(CCS(=O)(=O)c2ccc(C)c(C)c2)s1 | 8.73
CCOc1ccc(NC(=O)CSc2nnc(-c3ccccc3)n2N)cc1 | 6.02
N#Cc1cccc(NC(=O)CN2C(=O)NC(Cc3ccccc3)C2=O)c1 (centres unmarked) | 2.91
NNc1n[nH]c(=S)n1N | 15.2
Cc1c(NC(=O)CN2CCN(c3ccccc3)CC2)c(=O)n(-c2ccccc2)n1C | 9.86
CC1CC(C)CN(S(=O)(=O)N2CCCC(C(=O)NC(C)c3ccccc3)C2)C1 (centres unmarked) | 3.1
CCOCc1nnc(NC(=O)C2CC(=O)N(C3CCCC3)C2)s1 (centres unmarked) | 4.92
O=C(NCc1ccccc1CN1CCCCC1)c1ccc(Cl)cc1N1CCCC1=O | -30.4
CCN(CC(=O)NCc1cccs1)C(=O)/C=C/c1ccc(C)cc1 | -29.4
COc1ccc2c(c1)c(CC(=O)Nc1ccc(C)cc1)c(C)n2C(=O)c1ccc(Cl)cc1 | -20.4
Cn1cc(CN2CCCC(C(=O)c3cccs3)C2)c(-c2cccc(Cl)c2)n1 (centres unmarked) | -39.2
COc1ccc(OC)c(S(=O)(=O)N2CCN(C(=O)c3cc(C4CC4)nn3-c3ccccc3)CC2)c1 | -11.1
COC(=O)c1c2c(nc3ccccc13)CCC2 | -3.81
COCCNc1ccnc2c(Cl)cccc12 | -81.9
C[C@H]1CN=C(Nc2ccccc2)N1CCc1ccccc1 | -9.89
COCc1nnc(NC(=O)c2ccc(S(=O)(=O)N(CC(C)C)CC(C)C)cc2)o1 | -7.19
N=c1c(C(=O)NCCN2CCOCC2)cc2c(=O)n3ccccc3nc2n1Cc1ccc(F)cc1 | -76.5
OC(CN1C2=NCCN2c2ccccc21)c1ccc(Br)cc1 (centres unmarked) | -71
COCCN1Cc2cc3cc(C)ccc3nc2SC1=Nc1ccc(OC)cc1 | 7.73
